The results in this text go back to the supplement of paper PMC11628255, “Interference of metal ions on the bioluminescent signal of firefly, Renilla, and NanoLuc luciferases in high-throughput screening assays” (Frontiers in Chemistry, 2024).

The test system of this experiment is firefly luciferase (FLuc). The experiment in a line: residual bioluminescent signal relative to negative (DMSO) control; higher = less interference (more residual luciferase signal). How it is done: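 Purified luciferase (FLuc 10 nM + 10 uM D-luciferin; NLuc 10 pM + 10 uM furimazine; RLuc 50 pM + 2 uM coelenterazine) in 384-well plates; metal salt pre-incubated with enzyme 10 min at RT, substrate added and luminescence read after 10 min. Signal normalised to plate DMSO negative control (% N_VALUE = x/mean neg *100); triplicate wells at 0.01, 1 and 5 mM salt.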

Where [1] appears, read: metal salt concentration 0.01 mM, HEPES conditions (100 mM HEPES, 5 mM MgSO4, 10 uM ATP, pH 7.5).
The mark [2] stands for this setting: metal salt concentration 0.01 mM, screening conditions (0.5 mM Tris, 50 mM glycine, 0.5 mM EDTA, 5 mM MgSO4, 10 uM ATP, pH 7.6).
Setting [3] is: metal salt concentration 1 mM, HEPES conditions (100 mM HEPES, 5 mM MgSO4, 10 uM ATP, pH 7.5).
Where [4] appears, read: metal salt concentration 1 mM, screening conditions (0.5 mM Tris, 50 mM glycine, 0.5 mM EDTA, 5 mM MgSO4, 10 uM ATP, pH 7.6).
Where [5] appears, read: metal salt concentration 5 mM, HEPES conditions (100 mM HEPES, 5 mM MgSO4, 10 uM ATP, pH 7.5).
The mark [6] stands for this setting: metal salt concentration 5 mM, screening conditions (0.5 mM Tris, 50 mM glycine, 0.5 mM EDTA, 5 mM MgSO4, 10 uM ATP, pH 7.6).

The structures appear in SMILES notation. ± gives the standard deviation of the averaged measurements.

With `O=[N+]([O-])[O-].O=[N+]([O-])[O-].[Cd+2]` [cadmium nitrate], the residual bioluminescent signal by setting is: under setting [1], 2.44 ± 1.8%; under setting [2], 95.2 ± 4.7%; under setting [3], 1.09 ± 0.62%; under setting [4], 0.343 ± 0.12%; under setting [5], 1.09 ± 0.62%; under setting [6], 0.211 ± 0.17%.

Consider `O=[N+]([O-])[O-].[Li+]` [lithium nitrate], for which the residual bioluminescent signal under setting [1] was 92.2 ± 20%; the residual bioluminescent signal under setting [2] amounted to 93 ± 5.3%; the residual bioluminescent signal under setting [3] came out at 92.2 ± 40%; the residual bioluminescent signal under setting [4] stood at 85.8 ± 4.8%; the residual bioluminescent signal under setting [5] was determined as 90.5 ± 3.9%; the residual bioluminescent signal under setting [6] came out at 74.5 ± 2.7%.

Consider `[Cl][Sn][Cl]` [tin(II) chloride], for which the residual bioluminescent signal runs as follows: under setting [1], 41.7 ± 13%; under setting [2], 90.8 ± 3.9%; under setting [3], 1.22 ± 0.41%; under setting [4], 0.369 ± 0.12%; under setting [5], 1.9 ± 0.62%; under setting [6], 0.553 ± 0.079%.

On to `O=[N+]([O-])[O-].O=[N+]([O-])[O-].[Zn+2]` [zinc nitrate], for which the residual bioluminescent signal was 3.8 ± 1.2% under setting [1]; 81.5 ± 7.4% under setting [2]; 1.49 ± 0.85% under setting [3]; 0.817 ± 0.28% under setting [4]; 1.09 ± 0.85% under setting [5]; 0.316 ± 0.079% under setting [6].

Take `O=[N+]([O-])[O-].O=[N+]([O-])[O-].[Ni+2]` [nickel(II) nitrate]: the residual bioluminescent signal amounted to 64.7 ± 8.8% under setting [1]; 71.2 ± 7.5% under setting [2]; 2.31 ± 1.6% under setting [3]; 0.501 ± 0.33% under setting [4]; 0.814 ± 0.41% under setting [5]; 0.58 ± 0.091% under setting [6].

In the case of `O=[N+]([O-])[O-].O=[N+]([O-])[O-].O=[N+]([O-])[O-].[Ga+3]` [gallium(III) nitrate], the residual bioluminescent signal is, setting by setting: under setting [1], 86.3 ± 16%; under setting [2], 3.77 ± 5%; under setting [3], 72.6 ± 17%; under setting [4], 0.264 ± 0.091%; under setting [5], 0.679 ± 0.47%; under setting [6], 0.474 ± 0.48%.

As for `O=[N+]([O-])[O-].O=[N+]([O-])[O-].[Cu+2]` [copper(II) nitrate], the residual bioluminescent signal by setting is: under setting [1], 2.58 ± 1%; under setting [2], 108 ± 11%; under setting [3], 0.407%; under setting [4], 0.712 ± 0.4%; under setting [5], 0.95 ± 0.62%; under setting [6], 0.553 ± 0.32%.
